Screens from PubChem BioAssay.
BoNT A protease: BoNT/A light chain protease inhibitors, primary screen, biochemical, flow cytometry, MLPCN library; inhibition, % at 10 µM; multiplex microsphere protease substrate cleavage; actives 0.17% (n = 360,000); AID 588499, 2011
BoNT F protease: BoNT/F light chain protease inhibitors, primary screen, biochemical, flow cytometry, MLPCN library; actives 0.22% (n = 360,000); Multiplex microsphere protease cleavage assay; inhibition, % at 10 µM; Botulinum neurotoxin type F light chain protease (Clostridium botulinum); AID 588497, 2011; in the data active = inhibition above about 35%, passing the limit was not always enough; inconclusive = no clear call, values can overlap the other calls
Bead autofluor: counter-screen for toxin protease inhibitors: compound fluorescence; compound autofluorescence counterscreen, microsphere flow cytometry; active compounds read high; fluorescence intensity (no concentration beside the values); actives 3.1% (n = 360,000); AID 624483; in the data active = fluorescence intensity above about 16000; inconclusive = no clear call, values can overlap the other calls
Anthrax LF inh2: Bacillus anthracis LF protease inhibitors, primary screen, biochemical, multiplex microsphere, MLPCN library; AID 588501, 2011; inhibition, % at 10 µM; actives 0.12% (n = 360,000); multiplex microsphere protease cleavage assay
Target sequence (P15917 whole entry, looked up): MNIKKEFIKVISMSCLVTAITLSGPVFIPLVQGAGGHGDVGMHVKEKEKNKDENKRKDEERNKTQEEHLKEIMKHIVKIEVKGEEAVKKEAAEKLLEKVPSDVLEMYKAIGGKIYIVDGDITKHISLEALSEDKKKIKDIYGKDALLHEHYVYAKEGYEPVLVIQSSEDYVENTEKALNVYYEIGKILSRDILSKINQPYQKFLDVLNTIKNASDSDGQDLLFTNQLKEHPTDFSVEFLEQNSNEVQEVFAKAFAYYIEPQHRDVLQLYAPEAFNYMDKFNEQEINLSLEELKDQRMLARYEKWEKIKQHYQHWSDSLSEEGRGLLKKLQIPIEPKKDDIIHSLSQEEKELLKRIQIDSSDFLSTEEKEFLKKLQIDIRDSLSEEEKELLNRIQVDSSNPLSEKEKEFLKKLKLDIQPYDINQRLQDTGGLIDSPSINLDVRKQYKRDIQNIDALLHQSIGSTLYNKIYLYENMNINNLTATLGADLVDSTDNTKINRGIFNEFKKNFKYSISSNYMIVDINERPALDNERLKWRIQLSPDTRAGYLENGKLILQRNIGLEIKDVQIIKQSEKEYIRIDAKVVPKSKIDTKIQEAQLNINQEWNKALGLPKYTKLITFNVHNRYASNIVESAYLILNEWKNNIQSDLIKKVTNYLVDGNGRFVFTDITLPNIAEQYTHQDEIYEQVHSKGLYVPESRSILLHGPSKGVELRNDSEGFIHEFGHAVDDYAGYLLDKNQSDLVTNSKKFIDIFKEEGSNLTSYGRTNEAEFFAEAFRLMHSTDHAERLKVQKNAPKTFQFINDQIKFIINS
Numbers stand for hits. Hits are enriched below; roughly 3.5% of the tested compounds scored in any of these assays. Rule as the data show it, unless noted: active = inhibition above about 30%; inconclusive = no clear call, values can overlap the other calls; inactive = below that.

COCCNC(=O)C1(C)CCCN(C(=O)c2ccccc2F)C1 (centres undefined) was read as BoNT A protease inactive, BoNT F protease inactive, Bead autofluor inactive and Anthrax LF inh2 inactive.
For CC(C)CCNC(=S)NC1CCCC1 the results were BoNT A protease inactive, BoNT F protease inactive, Bead autofluor 20284 and Anthrax LF inh2 inactive.
`COc1ccc(CN2C(=O)CN(C3CCCCCC3)C(=O)C2c2ccc(OC)c(OC)c2)cc1` (centres undefined) gave BoNT A protease inactive, BoNT F protease inactive, Bead autofluor inactive and Anthrax LF inh2 inactive.
CCC1(C)N=C(N)Nc2nc3cc(C)c(C)cc3n21 (centres undefined) was read as BoNT A protease inactive, BoNT F protease inactive, Bead autofluor inactive and Anthrax LF inh2 inactive.
For CC(C)c1ccc2[nH]c3nc(SCC(=O)N4CCOCC4)nnc3c2c1 the results were BoNT A protease inactive, BoNT F protease inactive, Bead autofluor inactive and Anthrax LF inh2 inactive.
Screening COc1cccc(C2C(C(C)=O)=C(C)Nc3ncnn32)c1 (centres undefined) returned BoNT A protease inactive, BoNT F protease inactive, Bead autofluor inactive and Anthrax LF inh2 inactive.
CCc1ccc(/C=C2\Oc3c(ccc(O)c3CN3CCN(CCO)CC3)C2=O)cc1 was read as BoNT A protease inactive, BoNT F protease inactive, Bead autofluor inactive and Anthrax LF inh2 inactive.
Screening CCOC(=O)C1CCCN(C/C=C/c2ccccc2[N+](=O)[O-])C1 (centres undefined) returned BoNT A protease inactive, BoNT F protease inactive, Bead autofluor 16661 and Anthrax LF inh2 inactive.
Screening CSc1nc(=S)n(-c2ccc([N+](=O)[O-])cc2)c(C)c1C(C)=O returned BoNT A protease inactive, BoNT F protease inconclusive, Bead autofluor inactive and Anthrax LF inh2 inactive.
`CCCCOC(=O)C1=C(C)Nc2ncnn2C1c1cccc(OC)c1` (centres undefined) gave BoNT A protease inactive, BoNT F protease inactive, Bead autofluor 23328 and Anthrax LF inh2 inactive.
`CC(=O)c1cccc(NC(=O)CSc2nnc(-c3ccc(S(=O)(=O)N4CCCC4)cc3)o2)c1` gave BoNT A protease inactive, BoNT F protease inactive, Bead autofluor 21749 and Anthrax LF inh2 inactive.
`CCOC(=O)Nc1cccc(OCC(=O)Nc2ccccc2OCC)c1` gave BoNT A protease inactive, BoNT F protease inactive, Bead autofluor 22734 and Anthrax LF inh2 inactive.
For Cc1cc(N2CCN(C(c3ccccc3)c3ccccc3)CC2)n2ncnc2n1 the results were BoNT A protease inactive, BoNT F protease inactive, Bead autofluor inactive and Anthrax LF inh2 inactive.
For O=C(NC1CCCC1)c1ccc(CS(=O)(=O)c2cccc(C(F)(F)F)c2)o1 the results were BoNT A protease inactive, BoNT F protease inactive, Bead autofluor 22398 and Anthrax LF inh2 inactive.
Screening CCOC(=O)CN1C(=O)/C(=C/c2c(F)cccc2Cl)Oc2ccccc21 returned BoNT A protease inactive, BoNT F protease inactive, Bead autofluor inactive and Anthrax LF inh2 inactive.
Screening O=c1c2cc(F)ccc2sn1-c1ccccc1 returned BoNT A protease 35, BoNT F protease inactive, Bead autofluor inactive and Anthrax LF inh2 inactive.
`Cc1ccc(-c2nnc(SCC(=O)Nc3ccc(S(=O)(=O)N4CCCCCC4)cc3)o2)cc1` gave BoNT A protease inactive, BoNT F protease inactive, Bead autofluor inactive and Anthrax LF inh2 inactive.
`O=C(c1c(F)cccc1F)N1CCCC(c2nc(-c3cccs3)no2)C1` (centres undefined) gave BoNT A protease inactive, BoNT F protease inactive, Bead autofluor inactive and Anthrax LF inh2 inactive.
O=S(=O)(Nc1ccc2c(c1)nc1n2CCN(Cc2ccccc2)C1)c1ccccc1 was read as BoNT A protease inactive, BoNT F protease inactive, Bead autofluor inactive and Anthrax LF inh2 inactive.
Screening O=C(CSc1nnc(-c2ccc(S(=O)(=O)N3CCCC3)cc2)o1)NCc1ccco1 returned BoNT A protease inactive, BoNT F protease inactive, Bead autofluor 21711 and Anthrax LF inh2 inactive.
CCn1c(CCNC(=O)c2cccs2)nnc1SCC(=O)Nc1ccc(Cl)cc1 was read as BoNT A protease inconclusive, BoNT F protease inactive, Bead autofluor 22204 and Anthrax LF inh2 inactive.
`CC(C)[C@H](NC(=O)Nc1ccc2c(c1)OCCO2)C(=O)O` gave BoNT A protease inactive, BoNT F protease inactive, Bead autofluor 20779 and Anthrax LF inh2 inactive.
Screening O=C(CNC(=O)c1ccc(Cl)cc1Cl)OCCCn1c(=O)[nH]c2ccccc21 returned BoNT A protease inactive, BoNT F protease inactive, Bead autofluor inactive and Anthrax LF inh2 inactive.
Screening CCOc1ccc(/C(O)=C2/C(=O)C(=O)N(CCCN3CCOCC3)C2c2ccc(C)cc2)cc1C (centres undefined) returned BoNT A protease inactive, BoNT F protease inactive, Bead autofluor inactive and Anthrax LF inh2 inactive.
Screening c1csc(CN2CCOCC2)c1 returned BoNT A protease inactive, BoNT F protease inactive, Bead autofluor inactive and Anthrax LF inh2 inactive.
For Cc1cc(NC(=O)c2ccc(Cl)cc2)ccc1NC(=O)c1ccccc1Cl the results were BoNT A protease inactive, BoNT F protease 37.1, Bead autofluor inactive and Anthrax LF inh2 inactive.
Screening COC(=O)C1C(=O)/C(=C(/C)N2CCCC2)C(=O)CC1(C)C (centres undefined) returned BoNT A protease inconclusive, BoNT F protease inactive, Bead autofluor 23073 and Anthrax LF inh2 inactive.
For O=C(CN1C(=O)c2ccccc2S1(=O)=O)NCc1ccc(F)cc1 the results were BoNT A protease inactive, BoNT F protease inactive, Bead autofluor inactive and Anthrax LF inh2 inactive.
CC(C)C(NC(=O)COc1ccccc1)C(=O)O (centres undefined) was read as BoNT A protease inactive, BoNT F protease inactive, Bead autofluor 19854 and Anthrax LF inh2 inactive.
For CCOc1ccccc1NC(=O)CSc1nnc2c(CC)c(C)nc(N)n12 the results were BoNT A protease inactive, BoNT F protease inactive, Bead autofluor inactive and Anthrax LF inh2 inactive.
`Fc1ccc(Cn2cnc3ccccc32)cc1` gave BoNT A protease inactive, BoNT F protease inactive, Bead autofluor inactive and Anthrax LF inh2 inactive.
COc1ccc(OCc2cc(C(=O)N3CCOCC3)no2)c(Cl)c1 was read as BoNT A protease inactive, BoNT F protease inactive, Bead autofluor inactive and Anthrax LF inh2 inactive.
For Cc1cc(C=C2C(=O)N(C)C(=S)N(C)C2=O)c(C)n1C1CCCC1 the results were BoNT A protease 54, BoNT F protease inactive, Bead autofluor inactive and Anthrax LF inh2 38.
Screening CCN1CCN(C(CCc2ccccc2)C(=O)NC2CCCCC2)CC1 (centres undefined) returned BoNT A protease inactive, BoNT F protease inactive, Bead autofluor inactive and Anthrax LF inh2 inactive.
COc1cccc(C2c3c(oc4ccc(Cl)cc4c3=O)C(=O)N2c2cc(C)on2)c1OC (centres undefined) was read as BoNT A protease inactive, BoNT F protease inactive, Bead autofluor 16528 and Anthrax LF inh2 inactive.
COc1ccc(CNc2nc3c(c(=O)n(Cc4ccc(F)cc4)c(=O)n3C)n2C)cc1 was read as BoNT A protease inconclusive, BoNT F protease inactive, Bead autofluor 21752 and Anthrax LF inh2 inactive.
